Laboratory results reported in PubChem BioAssay.
The source made the active and inactive calls. Unless noted, no rule for the calls is given here.

Experiments:
[1] = HepG2 liver cancer cell viability effects, profiling panel, resazurin fluorescence, 24 h, PK04 Diversity Set (AID 1172); conditions: higher = more signal
[2] = basal S. cerevisiae growth modulation, no modifier, primary screen, OD600, strain BY4716, 24 h, basal condition (AID 1173); conditions: OD600, 24 h, higher = more signal, called active from +8 up or from −8 down
[3] = MM1S myeloma cell viability, profiling panel, resazurin fluorescence, basal, 24 h, PK04 Diversity Set (AID 1174); conditions: higher = more signal, called active from +8 up or from −8 down;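 also: MM1S multiple myeloma cell line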
[4] = target: Dihydroorotate dehydrogenase (quinone), mitochondrial (Plasmodium falciparum (isolate 3D7)) (UniProt Q08210); experiment: PfDHODH enzyme inhibitors, primary screen, biochemical, C-terminal His tag, absorbance 600 nm (AID 1175); conditions: DCIP absorbance 600 nm, higher = more signal, called active from +8 up or from −8 down;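 also: recombinant parasite enzyme with a five histidine tag at its C terminus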
Chain of Dihydroorotate dehydrogenase (quinone), mitochondrial (Plasmodium falciparum (isolate 3D7)) (Q08210 whole entry, looked up): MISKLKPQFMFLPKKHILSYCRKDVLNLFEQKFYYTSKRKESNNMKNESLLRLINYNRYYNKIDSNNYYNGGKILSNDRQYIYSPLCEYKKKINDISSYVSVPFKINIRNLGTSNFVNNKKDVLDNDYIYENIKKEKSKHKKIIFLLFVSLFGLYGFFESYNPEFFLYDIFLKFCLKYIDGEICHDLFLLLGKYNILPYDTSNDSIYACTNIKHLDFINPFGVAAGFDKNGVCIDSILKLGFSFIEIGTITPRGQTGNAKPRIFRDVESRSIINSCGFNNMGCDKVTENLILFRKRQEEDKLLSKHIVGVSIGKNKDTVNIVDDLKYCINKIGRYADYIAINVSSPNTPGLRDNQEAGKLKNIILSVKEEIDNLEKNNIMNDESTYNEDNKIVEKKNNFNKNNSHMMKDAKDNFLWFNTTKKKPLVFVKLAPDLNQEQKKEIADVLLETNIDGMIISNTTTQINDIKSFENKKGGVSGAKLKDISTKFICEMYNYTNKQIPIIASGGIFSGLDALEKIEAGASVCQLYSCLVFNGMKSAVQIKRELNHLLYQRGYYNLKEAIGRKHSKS

[5] = P. aeruginosa biofilm formation inhibitors, primary screen, strain PAO1, LB-PBS medium, absorbance 600 nm (AID 1176); conditions: P. aeruginosa PAO1 growth/biofilm, A600, 12 h; higher = more signal
[6] = S. cerevisiae RM11-1a growth modifiers, primary screen, strain RM11-1a, OD600, basal, 24 h (AID 1177); conditions: OD600, 24 h, higher = more signal, called active from +8 up or from −8 down;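 also: cultures grown under basal conditions with no added stressor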
[7] = E. coli acrAB mutant growth effects, primary screen, E. coli filamentation inducers, strain DRC39, OD650, 24 h (AID 1178); conditions: higher = more signal, called active from +8 up or from −8 down;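 also: growth measured as culture turbidity by optical density at 650 nm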
[8] = E. coli acrAB mutant growth effects, primary screen, E. coli filamentation inducers, strain DRC39, OD650, 48 h (AID 1179);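 also: screen aims at cell division blockers that make cells filament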; conditions: E. coli DRC39 delta-acrAB growth, higher = more signal, called active from +8 up or from −8 down
[9] = RPMI8226 myeloma cell viability, profiling panel, resazurin fluorescence, basal, 24 h, PK04 Diversity Set (AID 1180); conditions: higher = more signal;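 also: RPMI8826 multiple myeloma cell line at 5000 cells per well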
[10] = target: E3 ubiquitin-protein ligase XIAP (Homo sapiens) (UniProt P98170); experiment: XIAP binders, primary screen, biophysical, small-molecule microarray, fluorescence 635 nm (AID 1181); conditions: small-molecule microarray binding, higher = more signal;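 also: score merges 667 nm emission and signal to noise over triplicate slides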
Chain of E3 ubiquitin-protein ligase XIAP (Homo sapiens) (P98170 whole entry, looked up): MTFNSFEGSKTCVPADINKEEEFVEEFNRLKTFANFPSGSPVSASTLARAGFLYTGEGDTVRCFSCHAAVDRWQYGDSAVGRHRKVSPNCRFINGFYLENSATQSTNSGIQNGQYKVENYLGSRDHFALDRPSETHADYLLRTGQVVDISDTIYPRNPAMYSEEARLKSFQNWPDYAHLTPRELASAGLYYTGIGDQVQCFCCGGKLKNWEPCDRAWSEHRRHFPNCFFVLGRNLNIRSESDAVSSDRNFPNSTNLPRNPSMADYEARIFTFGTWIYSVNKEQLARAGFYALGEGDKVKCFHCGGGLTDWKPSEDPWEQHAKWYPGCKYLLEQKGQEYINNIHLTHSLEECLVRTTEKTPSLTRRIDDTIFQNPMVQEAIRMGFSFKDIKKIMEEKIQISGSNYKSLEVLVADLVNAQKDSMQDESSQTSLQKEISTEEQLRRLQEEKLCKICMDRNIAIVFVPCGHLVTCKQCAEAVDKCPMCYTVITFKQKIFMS

[11] = system: XIP peptide (Xip251-270) binding; experiment: small-molecule binders of XIP peptide, primary screen, biochemical, small-molecule microarray, fluorescence 635/667 nm, 0.1 µg/mL protein (AID 1182); conditions: fluorescent protein binding, 635 nm, higher = more signal, called active from +8 up or from −8 down
XIP peptide (Xip251-270) = experiment: small-molecule binders of XIP peptide, primary screen, biochemical, small-molecule microarray, fluorescence 635/667 nm, 0.5 µg/mL protein (AID 1183); conditions: small-molecule microarray binding, fluorescence 635 nm; higher = more signal
[12] = Plasmodium falciparum growth inhibition, primary screen, strain 3D7, DAPI fluorescence, 100 nL (AID 1184);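 also: parasites grown inside human red blood cells in medium with human serum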; conditions: P. falciparum 3D7 growth, 3 d, higher = more signal
[13] = target: Homeobox protein Hox-A13 (Mus musculus) (UniProt Q62424); experiment: inhibitors of HoxA13-DNA binding, primary screen, biochemical, fluorescence polarization, labeled oligonucleotide (AID 1185); conditions: 15 min, higher = more signal, called active from +8 up or from −8 down
Chain of Homeobox protein Hox-A13 (Mus musculus) (Q62424 whole entry, looked up): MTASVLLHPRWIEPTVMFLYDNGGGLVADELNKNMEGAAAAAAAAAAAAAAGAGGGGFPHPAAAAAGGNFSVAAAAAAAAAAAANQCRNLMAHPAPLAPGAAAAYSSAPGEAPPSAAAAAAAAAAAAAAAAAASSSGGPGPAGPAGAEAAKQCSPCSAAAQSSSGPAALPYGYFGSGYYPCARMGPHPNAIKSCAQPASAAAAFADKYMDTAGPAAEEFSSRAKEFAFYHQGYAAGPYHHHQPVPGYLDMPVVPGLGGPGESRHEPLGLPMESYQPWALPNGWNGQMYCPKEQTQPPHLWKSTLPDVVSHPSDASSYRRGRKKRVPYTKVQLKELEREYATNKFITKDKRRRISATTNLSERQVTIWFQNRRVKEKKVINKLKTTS

[14] = inhibitors of hydroxyurea-induced Chk1 phosphorylation, primary screen, imaging, HeLa, phospho-Chk1 antibody, percent positive cells (AID 1186); conditions: hydroxyurea-induced phospho-Chk1 immunofluorescence imaging, higher = more signal
[15] = inhibitors of hydroxyurea-induced Chk1 phosphorylation, primary screen, imaging, HeLa, phospho-Chk1 nuclear intensity (AID 1187); conditions: hydroxyurea-induced phospho-Chk1 immunofluorescence imaging, higher = more signal

SMILES	z-score [1]	z-score [2]	z-score [3]	composite z-score [4]	z-score [5]	z-score [6]	z-score [7]	z-score [8]	z-score [9]	composite z-score [10]	composite z-score [11]	composite z-score (XIP peptide (Xip251-270))	z-score [12]	z-score [13]	z-score [14]	z-score [15]
C=CCOC(=O)[C@@H]1[C@H]2C(=O)O[C@H](c3ccccc3)[C@H](c3ccccc3)N2[C@H](c2ccc(OCCOC(=O)[C@H]3C[C@H]4C(=O)N[C@@H](Cc5ccccc5)C(=O)N4[C@H]3c3ccc(O)cc3)cc2)[C@@]12C(=O)Nc1ccc(I)cc12	-0.0291	-0.149 (inactive)	-1.98 (inactive)	-8.55 (active)	0.932 (inactive)	2.52 (inactive)	-1.52 (inactive)	-1.06 (inactive)	-1.01	-0.187	2.09 (inactive)	0.81	0.265	6.27 (inactive)	-0.177 (inactive)	-0.343 (inactive)
C[C@H]1C2[C@H](Cc3ccccc3)NC(=O)[C@]23C(=O)N[C@H](Cc2ccccc2)C(=O)N[C@H](Cc2ccccc2)C(=O)NC/C=C/CCC/C=C/C3[C@@H]2O[C@]12C (some centres undefined)	-1.6	-1.6 (inactive)	-0.121 (inactive)	0.453 (inactive)	-0.283 (inactive)	0.336 (inactive)	0.276 (inactive)	-0.934 (inactive)	-0.403	-0.0807	0.353 (inactive)	0.518	-1.71	-5.67 (inactive)	0.275 (inactive)	0.371 (inactive)
CC(C)C[C@@H]1NC(=O)[C@@H]2C[C@H](C(=O)NCCCCN(C)C)[C@H](c3ccc(O)cc3)N2C1=O	0.955	0.463 (inactive)	0.396 (inactive)	-0.0312 (inactive)	-0.475 (inactive)	0.505 (inactive)	-0.113 (inactive)	-0.401 (inactive)	0.0109	0.102	-0.0862 (inactive)	0.937	-0.06	-1.49 (inactive)	0.326 (inactive)	0.219 (inactive)
COc1ccc([Si](C)(C)[C@H]2[C@H](CCO)O[C@@]3(C(=O)N(Cc4cccc(N5C(=O)c6cccc7cccc5c67)c4)c4ccccc43)[C@@H]2C)cc1	-2.42	1.18 (inactive)	-4.22 (inactive)	0.763 (inactive)	1.51 (inactive)	4.72 (inactive)	0.0827 (inactive)	-0.511 (inactive)	-4.88	0.224	0.834 (inactive)	0.512	-2.82	-1.61 (inactive)	-0.283 (inactive)	-0.304 (inactive)
CC(C)OC(=O)C1=CCC(c2cccc(Cl)c2)O1 (centres undefined)	0.195	-5.96 (inactive)	0.242 (inactive)	-0.582 (inactive)	0.905 (inactive)	-2.25 (inactive)	-0.138 (inactive)	0.143 (inactive)	-0.501	-0.197	0.0142 (inactive)	0.677	-1.39	-0.554 (inactive)	0.147 (inactive)	0.0282 (inactive)
C=CCC(OC(C)=O)[C@@H]1[C@@H](N(Cc2ccc(-c3cccc(C(F)(F)F)c3)o2)C(=O)c2ccc(C)cc2)c2cc(OCCCO)ccc2N1C(=O)c1ccc2ccccc2n1 (some centres undefined)	0.347	-0.304 (inactive)	0.0003 (inactive)	-1.35 (inactive)	-0.325 (inactive)	-0.0057 (inactive)	-0.379 (inactive)	0.317 (inactive)	-0.37	0.265	-0.0348 (inactive)	-0.789	-0.537	-0.918 (inactive)	-0.51 (inactive)	-0.703 (inactive)
C=C(CCCC)/C(=C/C[C@@H](OC(=O)c1ccncc1)c1ccc(CO)o1)c1cc(C(=O)OC)ccc1OC	0.116	-0.973 (inactive)	-0.864 (inactive)	-5.02 (inactive)	0.847 (inactive)	-0.513 (inactive)	1.15 (inactive)	0.84 (inactive)	-0.466	0.508	0.611 (inactive)	0.83	-0.519	-3.68 (inactive)	-0.762 (inactive)	-1.65 (inactive)
Cc1ccccc1/C=C/C=O	0.779	-1.94 (inactive)	0.971 (inactive)	-0.464 (inactive)	-0.0902 (inactive)	-0.412 (inactive)	1.23 (inactive)	1.45 (inactive)	1.36	-0.141	0.958 (inactive)	0.532	-0.198	-0.848 (inactive)	0.133 (inactive)	0.0525 (inactive)
C=CCC(OC(C)=O)[C@@H]1[C@@H](N(Cc2cc3ccccc3o2)C(=O)c2ccc(-c3ccccc3)cc2)c2cc(OCCCO)ccc2N1C(=O)Cc1ccc2ccccc2c1 (some centres undefined)	-0.795	0.692 (inactive)	0.548 (inactive)	0.22 (inactive)	0.0793 (inactive)	0.854 (inactive)	1.15 (inactive)	0.682 (inactive)	1.13	-0.239	-0.317 (inactive)	-0.269	-0.835	-0.738 (inactive)	0.485 (inactive)	0.467 (inactive)
